# Reference: PubChem BioAssay (EPA / NIEHS)
# More than one record can exist for a structure, and the calls need not agree. Calls of active or inactive are those of the source. Rule for the calls: active = hit-call score of the fitted dose curve at least 0.9, where 1 is the maximum; inactive = score below 0.9.
# Molecular target: Signal transducer and activator of transcription 3 (Homo sapiens) (UniProt P40763)
# Assay: ATG_STAT3_CIS: Attagene CIS-FACTORIAL HepG2 Assay for human Signal Transducer and Activator of Transcription 3 (STAT3) (AID 2282963)
# Details: HepG2, Attagene cis-factorial STAT3 reporter transcription; actives raise or lower the signal
# Experimental: ATG_CIS is a cell-based, multiplexed-readout assay that uses HepG2, a human liver cell line, with measurements taken at 24 hours after chemical dosing in a 24-well plate.ATG_STAT3_CIS is one of 52 assay component(s) measured or calculated from the ATG_CIS assay. It is designed to make measurements of mRNA induction, a form of inducible reporter, as detected with fluorescence intensity signals by Reverse transcription polymerase chain reaction (RT-PCR) and Capillary electrophoresis technology.Data from the assay component ATG_STAT3_CIS was analyzed into 1 assay endpoint. This assay endpoint, ATG_STAT3_CIS, was analyzed with bidirectional fitting relative to DMSO as the negative control and baseline of activity. Using a type of inducible reporter, measures of mRNA for gain or loss-of-signal activity can be used to understand the reporter gene at the transcription factor-level as they relate to the gene STAT3. Furthermore, this assay endpoint can be referred to as a primary readout, because this assay has produced multiple assay endpoints where this one serves a reporter gene function. To generalize the intended target to other relatable targets, this assay endpoint is annotated to the dna binding intended target family, where the subfamily is stat protein.
# Human liver HepG2 cells are transiently transfected with multiple reporter transcription units (MRTUs) in 6-well plates using FuGene 6 reagent (Roche; 3 ml FuGene/1 mg DNA). The MRTU constructs are regulated by a cis-regulating element (promoter). […] A major difference between the CIS and TRANS system is that in CIS activities of endogenous TFs are measured, whereas the TRANS assay evaluates changes in activities of exogenous, chimeric NR-Gal4 proteins. […] At the end of 24 hour incubation, total RNA was isolated using TriZol reagent (Invitrogen). The isolated RNA is then reverse-transcribed using oligo(dT) primer and Mo-MLV reverse transcriptase (Invitrogen) with DNAse I (Ambion) treatment for 30 min. The one-tenth of the produced cDNA was amplified by PCR using Taq DNA polymerase (Invitrogen) and two reporter sequence-specific primers. The PCR products were fluorescently labeled by primer extension with 6-arboxyfluorescein (6-FAM) 5'-labeled reporter sequence-specific primer (2 min at 95 C, 20 s at 68 C and 10 min at 72 C) and these products were digested with 5U of HpaI (New England Biolabs) for 2h at 37 C. The fragments were purified using Qiaquick PCR columns (Qiagen), analyzed on an ABI 3130xL genetic analyzer (Applied Biosystems) with peak positions identified by using a set of X-rhodamine (ROX)-labeled MapMarker1000 molecular weight standards (BioVentures). The raw capillary electrophoresis data was processed using Attagraph software (Attagene).
# Chain of Signal transducer and activator of transcription 3 (Homo sapiens) (P40763 whole entry, looked up): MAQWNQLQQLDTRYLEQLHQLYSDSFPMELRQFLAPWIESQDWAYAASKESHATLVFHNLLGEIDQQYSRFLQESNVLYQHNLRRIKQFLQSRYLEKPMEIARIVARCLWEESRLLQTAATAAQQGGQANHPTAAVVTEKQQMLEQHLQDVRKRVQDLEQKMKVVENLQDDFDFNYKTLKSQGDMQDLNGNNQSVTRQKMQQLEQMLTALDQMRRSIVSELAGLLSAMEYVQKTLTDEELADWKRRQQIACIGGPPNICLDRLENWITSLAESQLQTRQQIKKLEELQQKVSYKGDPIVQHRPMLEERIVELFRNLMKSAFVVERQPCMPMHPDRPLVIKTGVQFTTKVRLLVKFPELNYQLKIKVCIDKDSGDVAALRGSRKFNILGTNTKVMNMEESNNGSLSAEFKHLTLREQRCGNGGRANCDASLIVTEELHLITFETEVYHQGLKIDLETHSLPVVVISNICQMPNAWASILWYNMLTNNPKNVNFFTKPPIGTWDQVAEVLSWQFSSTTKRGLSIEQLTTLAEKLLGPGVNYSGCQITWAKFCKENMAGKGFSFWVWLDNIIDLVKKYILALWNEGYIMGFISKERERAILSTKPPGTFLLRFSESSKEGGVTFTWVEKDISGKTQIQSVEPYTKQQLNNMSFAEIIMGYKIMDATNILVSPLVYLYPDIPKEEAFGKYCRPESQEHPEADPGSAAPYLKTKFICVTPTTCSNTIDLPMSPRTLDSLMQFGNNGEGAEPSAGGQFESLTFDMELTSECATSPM
Compound,outcome,AC50
CC(=O)O[C@]1(C(C)=O)CC[C@H]2[C@@H]3C=C(Cl)C4=CC(=O)[C@@H]5C[C@@H]5[C@]4(C)[C@H]3CC[C@@]21C,inactive,
O=C1OC(c2ccc(O)cc2)(c2ccc(O)cc2)c2ccccc21,inactive,
CC(COCC(C)OC(=O)c1ccccc1)OC(=O)c1ccccc1 (stereo not given),inactive,
O=C(N[C@@H](c1ccccc1)[C@@H]1CCCCN1)c1cccc(C(F)(F)F)c1Cl,inactive,
Cc1cc(Cc2ccc(N)c(C)c2)ccc1N,inactive,
Nc1nc(Cl)nc2c1ncn2[C@H]1C[C@H](O)[C@@H](CO)O1,inactive,
CCCC(=O)O,inactive,
Cc1occc(=O)c1O,inactive,
COc1ccc(OC(F)(F)F)cc1CN[C@H]1CCCN[C@H]1c1ccccc1,inactive,
CC1=C(C)S(=O)(=O)CCS1(=O)=O,inactive,
CSc1ccc(Oc2ccc(S(N)(=O)=O)cc2CN(C)C)cc1C,inactive,
CCCCCCCCCC[N+](C)(C)[O-],inactive,
CCN(CC)CCOc1ccc(C(=C(Cl)c2ccccc2)c2ccccc2)cc1,inactive,6.09 µM (active)
NC(=Nc1ccccc1)Nc1ccccc1,inactive,
C=CCCCCCCCCCCCC,inactive,
CC(C)c1cccc(C(C)C)c1,inactive,
CCCCCCC(C=O)=Cc1ccccc1,inactive,
CN(C)C(=O)NC1(c2ccccc2)CCN(CC[C@@]2(c3ccc(F)c(F)c3)CN(C(=O)c3ccccc3)CCO2)CC1,inactive,
CC(C)NCC(O)c1ccc(O)c(O)c1 (stereo not given),inactive,
CS(=O)(=O)c1ccc([C@@H](C[C@H]2CCC(=O)C2)C(=O)Nc2cnccn2)cc1Cl,inactive,

Compound,outcome,AC50
CCc1nc(N)nc(N)c1-c1ccc(Cl)cc1,inactive,
CC(C)COC(=O)CCCCC(=O)OCC(C)C,inactive,
CC(=O)CC(c1ccccc1)c1c(O)c2ccccc2oc1=O (stereo not given),inactive,
CC(C)(C)c1ccccc1,inactive,
CCCCc1nc2cccnc2n1Cc1ccc(-c2ccccc2-c2nnn[nH]2)cc1,inactive,
CCCC[C@H]1CN(CC2CCOCC2)C(=O)OC12CCN(C1(C)CCN(C(=O)c3c(C)ncnc3C)CC1)CC2,inactive,
CCCCCCC(CCCCCCCCCCC(=O)OCC(COC(C)=O)OC(C)=O)OC(C)=O (stereo not given),inactive,
N[C@@H](Cc1c[nH]c2ccccc12)C(=O)O,inactive,
CC(=O)S[C@H](C(=O)N[C@H]1Cc2ccccc2[C@H]2CCC[C@@H](C(=O)O)N2C1=O)C(C)C,inactive,
CC(C)(O)c1ccc(CNC(=O)c2cccnc2Oc2ccc(F)cc2)cc1,inactive,
CC(N)=O,inactive,
O=[Si]=O,inactive,
CC(=O)OCC(COC(C)=O)OC(C)=O,inactive,
COC(=O)CCCC(=O)OC,inactive,
Cc1cn([C@H]2C=C[C@@H](CO)O2)c(=O)[nH]c1=O,inactive,
NC=O,inactive,
CC(C)OC(=O)C(C)(C)Oc1ccc(C(=O)c2ccc(Cl)cc2)cc1,inactive,
O=C(NS(=O)(=O)/C=C/c1cccs1)c1ccc(F)cc1Br,inactive,
Cc1ccc(-c2cc(C(F)(F)F)nn2-c2ccc(S(N)(=O)=O)cc2)cc1,inactive,
